Data taken from PubChem BioAssay AID784 (The Scripps Research Institute Molecular Screening Center, 2007).
Screen size: about 30,000 compounds; about 130 (0.43%) were called active. Rule as the data show it: active = activation above about 65%; inactive = the rest. The list comes from a sample in which actives are over-represented; it also holds similar structures and randomly drawn compounds.

Each compound was assayed against Lysosomal acid glucosylceramidase (Homo sapiens) (UniProt P04062) (assay: raising glucocerebrosidase activity, Gaucher cells – primary screen (AID 784;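 also: 0% = vehicle wells and 100% = positive control wells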)). Conditions: L444P Gaucher fibroblasts, 4-MU-glucoside fluorescence, 3 days; at 10 µM; hits give high values.
Chain of Lysosomal acid glucosylceramidase (Homo sapiens) (P04062 whole entry L483P): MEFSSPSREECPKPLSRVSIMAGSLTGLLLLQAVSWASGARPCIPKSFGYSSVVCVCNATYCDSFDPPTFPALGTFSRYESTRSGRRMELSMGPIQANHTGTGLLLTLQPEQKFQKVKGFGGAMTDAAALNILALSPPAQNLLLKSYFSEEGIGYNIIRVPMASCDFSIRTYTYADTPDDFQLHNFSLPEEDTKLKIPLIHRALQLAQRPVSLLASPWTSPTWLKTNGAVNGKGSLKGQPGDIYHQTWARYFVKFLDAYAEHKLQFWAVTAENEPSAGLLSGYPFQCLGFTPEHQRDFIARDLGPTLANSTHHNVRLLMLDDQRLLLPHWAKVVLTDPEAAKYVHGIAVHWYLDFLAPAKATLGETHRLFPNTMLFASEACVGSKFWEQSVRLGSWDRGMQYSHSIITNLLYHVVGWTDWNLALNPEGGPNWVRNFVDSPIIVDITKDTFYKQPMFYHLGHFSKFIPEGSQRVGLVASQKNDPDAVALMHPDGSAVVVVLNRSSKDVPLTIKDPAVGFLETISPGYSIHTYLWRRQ

| SMILES | activation |
| --- | --- |
| Cc1nc2nc3c(cn2n1)C(=O)CC(c1ccccc1)C3 (stereo not given) | -10.1% (inactive) |
| Cc1cc(OCCN2CCCC2)ccc1C(C)C | -12.4% (inactive) |
| COC(=O)c1cn(CC(=O)NCc2cccs2)c2ccccc12 | -8.81% (inactive) |
| CC(C)Cn1c(N)c(C(=O)NCc2cccs2)c2nc3ccccc3nc21 | 73.7% (active) |
| CC1Cc2ccccc2N1C(=O)Cn1cnc2ccccc2c1=O (stereo not given) | -14.5% (inactive) |
| CCOC(=O)C1(Cc2ccc(O)cc2)NC(c2ccccc2F)C2C(=O)N(C)C(=O)C21 (stereo not given) | 102% (active) |
| c1ccc(-c2nnc(SCc3nc4ccccc4[nH]3)o2)cc1 | -6.36% (inactive) |
| NC(=NC(=O)c1ccccc1)C1=C(O)CCC1=O | 0% (inactive) |
| O=C(Cn1nnc(-c2ccccc2)n1)NCc1ccccc1 | -40% (inactive) |
| COc1ccc(CCN=C2SCC(=O)N2C)cc1OC | -11.5% (inactive) |
| CCN(C(=O)CSc1ncn[nH]1)c1cccc2ccccc12 | 4.77% (inactive) |
| CCCOc1cccc(C(=O)Nc2nnn(CCC)n2)c1 | -14.1% (inactive) |
| O=C(COc1ccccc1)N1CCc2ccccc2C1 | -2.86% (inactive) |
| COc1cc(NS(=O)(=O)c2ccccc2)ccc1-n1nc(C)cc1C | 4.78% (inactive) |
| O=C(Nc1ccccc1)c1cccnc1Nc1ccccc1 | -10.1% (inactive) |
| CCOc1ccc(N2C(=O)CC(N(O)c3ccccc3)C2=O)cc1 (stereo not given) | 20.8% (inactive) |
| OC(COc1ccccc1)Cn1cc(Br)cn1 (stereo not given) | -62.4% (inactive) |
| Cc1c(NC(=O)Nc2ccccc2Cl)sc(=S)n1C | -15.8% (inactive) |
| O=C(CNCCO)NC12CC3CC(CC(C3)C1)C2 | 10% (inactive) |
| CCOC(=O)C1CCCN(C(=O)c2cncc(Br)c2)C1 (stereo not given) | -20.7% (inactive) |

| SMILES | activation |
| --- | --- |
| COc1ccc(C(=O)CSc2nccc(=O)[nH]2)cc1 | -9.63% (inactive) |
| Cc1ccsc1C(=O)OCC(=O)c1cc2ccccc2o1 | 6.97% (inactive) |
| C=C(C)Cn1c(SCC(=O)NCc2ccco2)nc2sc3c(c2c1=O)CCC3 | -21.3% (inactive) |
| CC(=O)OCc1cc2cc(C)ccc2[nH]c1=O | -12% (inactive) |
| Cn1nc(-c2ccc(N3CCOCC3)c(NC(=O)c3ccccc3)c2)c2ccccc2c1=O | -54.8% (inactive) |
| Cc1ccc(S(=O)(=O)NCC(=O)OCC(=O)N2CCc3ccccc32)cc1 | -6.72% (inactive) |
| COc1cccc(N(CC(=O)Nc2cccc(N(C)S(C)(=O)=O)c2)S(C)(=O)=O)c1 | -7.1% (inactive) |
| O=P(O)(CP(=O)(c1ccccc1)c1ccccc1)c1ccccc1 | -3.68% (inactive) |
| Cc1ccc(C(=O)NC2CC(C)(C)NC(C)(C)C2)c(C)c1 | -52.5% (inactive) |
| CCC(C)n1[nH]c(=O)cc1N (stereo not given) | 4.55% (inactive) |
| Cc1ccc(OCc2nc(C#N)c(N3CCCC3)o2)cc1 | -34.7% (inactive) |
| Cn1c(=O)[nH]c(=O)c2c1nc(N1CCCCCC1)n2CC(=O)c1ccccc1 | -1.4% (inactive) |
| Cc1nnc(SCC(=O)N2CCc3ccccc32)n1-c1ccccc1 | -18.6% (inactive) |
| Cc1nc2c(c(=O)n1Cc1ccco1)c1nc3ccccc3nc1n2Cc1ccccc1 | -11.7% (inactive) |
| COCCn1nnnc1CN1CCC(NC(=O)Nc2cccc(OC)c2)CC1 | 2.44% (inactive) |
| CC(=O)Cc1nsc(NC(=O)c2csc3c2CCCC3)n1 | -9.06% (inactive) |
| Cc1ccc(S(=O)(=O)N2CCN(C(=O)CCC(=O)NC3CCCc4ccccc43)CC2)cc1 (stereo not given) | -7.53% (inactive) |
| CCOC(=O)c1cc2c(n(-c3ccc(C)cc3)c1=O)CCCC2=O | -11% (inactive) |
| CCS(=O)(=O)N1CCN(C(=O)c2cccs2)CC1 | -24.4% (inactive) |
| Cc1cccc(N2CC(C)Cn3c2nc2c3c(=O)n(CC(=O)OCc3ccccc3)c(=O)n2C)c1 (stereo not given) | -17.9% (inactive) |

| SMILES | activation |
| --- | --- |
| CCn1c(COc2cccc(OC)c2)nnc1SCC(=O)N1CCOCC1 | 2.04% (inactive) |
| CCn1c2c(c3ccc(OC)cc31)CCCC2=O | -2.82% (inactive) |
| CC1(C)SC2c3ccccc3C(=O)N2[C@@H]1C(=O)NCc1ccco1 (stereo not given in full) | -2.64% (inactive) |
| CC(=NCc1ccco1)C1=C(O)c2ccccc2C1=O | -41.5% (inactive) |
| CCOC(=O)CC1C(=O)NCCN1C(=O)COc1ccc(Br)cc1C (stereo not given) | -21.1% (inactive) |
| COc1ccc(-c2csc(N3CCN(Cc4ccc5c(c4)OCO5)CC3)n2)cc1 | -17.4% (inactive) |
| COCCCNC(=O)Cn1cc(C(=O)C2CC2)c2ccccc21 | 72.8% (active) |
| Cc1cc(NC(=O)COC(=O)c2ccc(F)c(S(=O)(=O)N3CCOCC3)c2)no1 | -7.98% (inactive) |
| COc1cccc(N(CC(=O)Nc2cccc(F)c2)S(C)(=O)=O)c1 | 4.09% (inactive) |
| CCOCCCNS(=O)(=O)Cc1ccccc1 | 6.43% (inactive) |
| CC1(c2ccccc2Cl)NC(=O)N(CC(=O)NC(=O)NCc2ccco2)C1=O (stereo not given) | -9.6% (inactive) |
| NC(CSC12CC3CC(CC(C3)C1)C2)C(=O)O (stereo not given) | -2.09% (inactive) |
| CCOC(=O)C1(c2ccccc2)NC(c2ccc(N(C)C)cc2)C2C(=O)N(C)C(=O)C21 (stereo not given) | -22.4% (inactive) |
| CCN(CC(=O)NC(C)C)C(=O)CCNC(=O)c1ccc(Cl)cc1 | 21% (inactive) |
| O=C(NCc1cccnc1)c1cn(-c2ccccc2)nc1-c1cccs1 | -15.4% (inactive) |
| C=CCn1c(SCc2cc(C(=O)OC)c(C)o2)nnc1-c1ccncc1 | 31.7% (inactive) |
| COC(=O)CCSc1nccn1Cc1ccccc1 | -3.3% (inactive) |
| O=C(O)Cc1ccc(NC(=O)c2cccs2)cc1 | -9.31% (inactive) |
| O=C(Nc1nc2cc3c(cc2s1)OCCO3)c1cccc(S(=O)(=O)N2CCOCC2)c1 | 0.12% (inactive) |
| CC(=O)Nc1cccc(NC(=O)c2c(-c3ccccc3)noc2C)c1 | -9.69% (inactive) |
